In PubChem BioAssay one finds composite z-score and z-score data, which are given here for 6 molecules.

Active and inactive are the calls of the source. Unless noted, no rule for the calls is given here.

Experiment [1] can be described thus: anti-His antibody binders, primary screen, artefact control for SMM control protein annotation, biochemical, small-molecule microarray, 635 nm fluorescence (AID 1128).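 Also: score merges feature fluorescence with signal-to-noise for each printed compound spot.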 The following applies: anti-His Alexa647 antibody binding, higher = more signal.
The subject of experiment [2] is Human papillomavirus type 1a E7 protein (residues 1-88). Briefly: HPV1a E7 small-molecule binders, primary screen, biochemical, small-molecule microarray, residues 1-88, 635 nm (AID 1129). The note with it: small-molecule microarray binding, fluorescence 635 nm; higher = more signal.
In experiment [3] the target is Focal adhesion kinase 1 (Homo sapiens) (UniProt Q05397). As to the kind of experiment: small-molecule microarray binders of FAK, primary screen, biochemical, 635/667 nm fluorescence, BSA, DTT (AID 1130).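 Also: composite of spot emission at 667 nm and signal to noise over triplicate slides.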 The note with it: PTK2 binding, 635 nm fluorescence, higher = more signal.
Experiment [4] deals with Fibrinogen (Alexa647-labelled). As to the kind of experiment: fibrinogen binders on compound microarrays, profiling panel, artefact control for SMM control-protein annotation, biochemical, small-molecule microarray, 635/667 nm fluorescence (AID 1131).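 Also: z-score merges 667 nm fluorescence with per-spot signal-to-noise over triplicate slides.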 The following applies: fibrinogen-A647 binding fluorescence, higher = more signal.
The target in experiment [5] is Follistatin (Homo sapiens) (UniProt P19883). As to the kind of experiment: follistatin binders on small-molecule microarrays, primary screen, biochemical, small-molecule microarray, 635/667 nm fluorescence (AID 1132). The following applies: FST binding, 635 nm fluorescence, higher = more signal.
The target of experiment [6] is Fibroblast growth factor 2 (Homo sapiens) (UniProt P09038). Briefly: FGF2 binders on small-molecule microarrays, primary screen, biochemical, small-molecule microarray, 635/667 nm fluorescence (AID 1133). The following applies: small-molecule microarray binding, FGF2, fluorescence 635/667; higher = more signal.
A short description of experiment [7]: mitochondrial membrane potential change in A549 cells, profiling panel, cell-based, JC-1 fluorescence, basal, 24 h, 100 nL (AID 1138).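 Also: A549 lung adenocarcinoma cells under basal conditions with no added stimulus; test concentration not given here.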 The following applies: higher = more signal.
The test system of another experiment is Lefty1. Briefly: Lefty1 binders on small-molecule microarrays, primary screen, biochemical, small-molecule microarray, 635/667 nm fluorescence (AID 1139). The following applies: small-molecule microarray binding, fluorescence 635/667; higher = more signal.
The subject of experiment [8] is wheat germ agglutinin (Triticum aestivum), Alexa647-labelled. Briefly: wheat germ agglutinin binders on compound microarrays, profiling panel, artefact control for SMM control-protein annotation, biochemical, small-molecule microarray, 635/667 nm fluorescence (AID 1140).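 Also: score merges 667 nm feature emission with signal to noise over triplicate slides.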 The following applies: WGA-A647 binding, 635 nm fluorescence, higher = more signal.
Experiment [9] concerns the target Luciferin 4-monooxygenase (Photinus pyralis) (UniProt P08659). Briefly: firefly luciferase enzyme inhibitors, primary screen, biochemical, luminescence, purified enzyme, 2006 set (AID 1141).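 Also: cell-free assay with purified firefly luciferase at 100 ng per well in PBS; test concentration not given here.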 The following applies: SteadyGlo luminescence, 30 min, higher = more signal, called active from +8 up or from −8 down.
Experiment [10] has as its system Wnt5a (protein binding on small-molecule microarray). As to the kind of experiment: Wnt5a binders on small-molecule microarray, primary screen, biophysical, 635/667 nm fluorescence (AID 1142).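 Also: fluorescence read at 667 nm with signal to noise per printed feature.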 The note with it: 635 nm fluorescence, higher = more signal.
Experiment [11] is described as follows: cell viability in Huh7 cells, primary screen, cytotoxicity control for HCV replication inhibitor project, CellTiter-Glo luminescence, basal, 48 h (AID 1143).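 Also: Huh7 hepatoma cells carrying a hepatitis C replication reporter with no stimulus; test concentration not given here.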 The following applies: Huh7 HCV replicon, higher = more signal, called active from +8 up or from −8 down. For orientation: In ATP-based viability assays light output follows the ATP content of the culture.

Experiment [12] can be described thus: P. aeruginosa biofilm formation inhibitors, primary screen, PAO1 strain, BacTiter-Glo luminescence, LB-PBS (AID 1144). The note with it: 12 h, higher = more signal.
Experiment [13] is described as follows: CREB reporter modulators without forskolin, primary screen, cell-based, PC12, CRE-LacZ reporter, unstimulated (AID 1145). The following applies: no forskolin, luminescence, 4.5 h, higher = more signal, called active from +8 up or from −8 down.
Experiment [14] in a line: CREB reporter modulators under forskolin, primary screen, cell-based, PC12, CRE-LacZ reporter, forskolin-stimulated (AID 1146).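 Also: PC12 cells with 6xCRE LacZ reporter stimulated by forskolin 10 µM; beta-galactosidase reporter signal reflecting CREB driven transcription.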 The following applies: luminescence, 4.5 h, higher = more signal, called active from +8 up or from −8 down.
For experiment [15], the target named is Streptavidin (Streptomyces avidinii) (UniProt P22629). Briefly: streptavidin binders on small-molecule microarray, primary screen, artefact control for SMM compound annotation, biophysical, 635/667 nm fluorescence (AID 1147).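 Also: signal reflects streptavidin binding to arrayed compounds as a control protein.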 The following applies: streptavidin binding, higher = more signal.
Experiment [16] can be described thus: small-molecule binders of probe aInhba, primary screen, biochemical, small-molecule microarray, 635/667 nm fluorescence (AID 1148).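 Also: score merges 667nm spot fluorescence with signal-to-noise for antibody binding to printed compounds.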 The following applies: higher = more signal.
For experiment [17], the target named is Torsin-1A (Homo sapiens) (UniProt O14656). Briefly: torsin A binders from cell lysate, primary screen, small-molecule microarray, wild-type, 635/667 nm (AID 1149). The following applies: COS7 hTOR1A-WT lysate, 635 nm fluorescence, higher = more signal.
For experiment [18] the target is unchanged. As to the kind of experiment: small-molecule binders of mutant TOR1A in lysate, primary screen, cell lysate, small-molecule microarray, COS7 lysate, 635/667 nm fluorescence (AID 1150).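 Also: score pools 667 nm emission and signal to noise measuring lysate protein binding.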 The following applies: COS7 hTOR1A mutant lysate, 635 nm fluorescence, higher = more signal.
For experiment [19], the system named is Sonic hedgehog protein (Shh). As to the kind of experiment: small-molecule binders of Shh protein, primary screen, biochemical, small-molecule microarray, 635/667 nm fluorescence (AID 1151).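 Also: Shh protein binding to compounds spotted on small-molecule microarray slides; score combines spot fluorescence intensity with signal-to-noise across triplicate slides.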 The note with it: small-molecule microarray binding, 635 nm fluorescence; higher = more signal.

Sequence of Torsin-1A (Homo sapiens) (O14656 whole entry, looked up): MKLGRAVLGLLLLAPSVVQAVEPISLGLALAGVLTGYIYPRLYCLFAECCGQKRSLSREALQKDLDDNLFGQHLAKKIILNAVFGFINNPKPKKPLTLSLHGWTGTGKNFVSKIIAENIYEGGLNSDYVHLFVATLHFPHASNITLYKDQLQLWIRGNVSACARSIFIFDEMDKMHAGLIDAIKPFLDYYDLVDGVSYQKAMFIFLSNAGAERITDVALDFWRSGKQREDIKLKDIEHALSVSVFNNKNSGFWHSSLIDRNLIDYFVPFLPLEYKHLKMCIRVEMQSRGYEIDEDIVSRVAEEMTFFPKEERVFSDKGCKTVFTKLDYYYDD
Sequence of Focal adhesion kinase 1 (Homo sapiens) (Q05397 whole entry, looked up): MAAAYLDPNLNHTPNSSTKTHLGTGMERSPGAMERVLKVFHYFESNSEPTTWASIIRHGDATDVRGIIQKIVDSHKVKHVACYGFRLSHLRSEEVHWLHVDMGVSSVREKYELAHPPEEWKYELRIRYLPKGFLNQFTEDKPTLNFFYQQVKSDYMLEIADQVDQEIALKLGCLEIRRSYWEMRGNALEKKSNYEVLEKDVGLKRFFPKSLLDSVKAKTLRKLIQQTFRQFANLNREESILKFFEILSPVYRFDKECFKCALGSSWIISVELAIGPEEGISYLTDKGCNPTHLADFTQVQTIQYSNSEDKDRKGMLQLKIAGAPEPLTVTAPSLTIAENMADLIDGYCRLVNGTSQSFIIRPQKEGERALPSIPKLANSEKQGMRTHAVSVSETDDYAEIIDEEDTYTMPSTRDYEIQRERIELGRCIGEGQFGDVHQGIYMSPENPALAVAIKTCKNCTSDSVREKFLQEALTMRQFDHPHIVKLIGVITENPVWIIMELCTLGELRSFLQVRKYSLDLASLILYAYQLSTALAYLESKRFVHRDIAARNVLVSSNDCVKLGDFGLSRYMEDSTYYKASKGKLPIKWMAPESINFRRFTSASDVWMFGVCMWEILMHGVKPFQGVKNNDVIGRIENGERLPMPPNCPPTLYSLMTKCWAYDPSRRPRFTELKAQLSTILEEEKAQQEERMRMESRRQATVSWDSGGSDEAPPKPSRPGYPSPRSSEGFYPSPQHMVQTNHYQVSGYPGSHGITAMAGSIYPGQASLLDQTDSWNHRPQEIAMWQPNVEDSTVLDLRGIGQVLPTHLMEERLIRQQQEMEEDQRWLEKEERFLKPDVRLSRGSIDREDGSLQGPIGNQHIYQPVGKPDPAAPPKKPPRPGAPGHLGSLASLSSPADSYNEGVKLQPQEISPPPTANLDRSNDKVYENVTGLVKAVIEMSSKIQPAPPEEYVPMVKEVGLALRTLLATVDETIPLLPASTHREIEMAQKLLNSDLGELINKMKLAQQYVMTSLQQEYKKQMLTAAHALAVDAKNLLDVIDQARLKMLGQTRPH
Sequence of Fibroblast growth factor 2 (Homo sapiens) (P09038 whole entry, looked up): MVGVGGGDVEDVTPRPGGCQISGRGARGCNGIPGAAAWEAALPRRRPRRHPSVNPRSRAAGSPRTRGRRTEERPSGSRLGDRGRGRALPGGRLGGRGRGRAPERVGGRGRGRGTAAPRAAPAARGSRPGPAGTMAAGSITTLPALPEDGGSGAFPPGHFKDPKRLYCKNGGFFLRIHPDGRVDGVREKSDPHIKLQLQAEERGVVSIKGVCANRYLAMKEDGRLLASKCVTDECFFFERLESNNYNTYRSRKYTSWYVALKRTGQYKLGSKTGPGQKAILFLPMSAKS
Sequence of Streptavidin (Streptomyces avidinii) (P22629 whole entry, looked up): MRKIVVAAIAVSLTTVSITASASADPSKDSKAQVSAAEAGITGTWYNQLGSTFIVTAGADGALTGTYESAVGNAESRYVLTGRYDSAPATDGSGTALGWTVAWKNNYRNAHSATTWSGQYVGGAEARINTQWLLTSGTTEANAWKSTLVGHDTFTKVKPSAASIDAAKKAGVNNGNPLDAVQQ
Sequence of Luciferin 4-monooxygenase (Photinus pyralis) (P08659 whole entry, looked up): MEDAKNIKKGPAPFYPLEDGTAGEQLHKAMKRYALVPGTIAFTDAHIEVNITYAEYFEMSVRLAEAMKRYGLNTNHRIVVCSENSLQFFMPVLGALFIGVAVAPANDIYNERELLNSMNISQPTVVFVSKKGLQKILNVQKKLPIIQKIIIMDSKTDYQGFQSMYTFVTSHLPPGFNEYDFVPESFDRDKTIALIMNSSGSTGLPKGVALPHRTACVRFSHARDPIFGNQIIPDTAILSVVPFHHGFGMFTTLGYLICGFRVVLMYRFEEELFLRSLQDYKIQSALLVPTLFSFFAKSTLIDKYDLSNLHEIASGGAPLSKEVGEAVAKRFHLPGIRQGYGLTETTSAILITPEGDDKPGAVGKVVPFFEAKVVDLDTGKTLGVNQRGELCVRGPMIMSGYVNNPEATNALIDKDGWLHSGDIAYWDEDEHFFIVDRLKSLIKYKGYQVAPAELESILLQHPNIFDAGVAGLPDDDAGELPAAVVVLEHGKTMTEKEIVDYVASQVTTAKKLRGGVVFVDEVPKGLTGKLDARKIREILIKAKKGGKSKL
Sequence of Follistatin (Homo sapiens) (P19883 whole entry, looked up): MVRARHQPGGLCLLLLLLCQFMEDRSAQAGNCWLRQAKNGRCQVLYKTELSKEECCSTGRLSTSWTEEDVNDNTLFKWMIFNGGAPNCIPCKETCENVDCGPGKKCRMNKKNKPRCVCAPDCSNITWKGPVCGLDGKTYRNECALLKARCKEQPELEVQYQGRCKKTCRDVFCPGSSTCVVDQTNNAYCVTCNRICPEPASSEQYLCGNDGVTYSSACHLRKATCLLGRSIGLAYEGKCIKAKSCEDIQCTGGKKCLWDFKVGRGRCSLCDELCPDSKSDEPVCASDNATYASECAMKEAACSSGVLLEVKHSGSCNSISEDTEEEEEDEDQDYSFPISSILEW

Regarding `C=C[C@H](C)[C@H](O)c1ccc(OCCO)cc1`, the composite z-score was -0.151 in [1]; -1.55 in [2]; 0.151 in experiment [3]; -2.74 in experiment [4]; -0.74 in experiment [5]; -1.2 in experiment [6]. The composite z-score with Lefty1 is -0.91; in experiment [8], -0.89; in [10], -0.965; in experiment [15], -1.29; in experiment [16], -0.209; with Torsin-1A (Homo sapiens) [17], -2.73. The composite z-score was -1.99 in the experiment with Torsin-1A (Homo sapiens) [18] and -0.773 in [19]. Also, the z-score in experiment [7] is 0.145; in experiment [9], -24.9 (active); in experiment [11], -1.45 (inactive); in [12], 0.733 (inactive); in [13] it was -0.272 (inactive); in experiment [14], 0.0034 (inactive).
With `C=C[C@H](OC)[C@@H](OC(=O)Nc1ccc(SC)cc1)c1ccc(OCCO)cc1`, the composite z-score was 3.12 in [1]; 1.22 in experiment [2]; 0.39 in experiment [3]; -0.332 in experiment [4]; 0.236 in [5]; 0.453 in experiment [6]. Besides, the composite z-score is -0.444 with Lefty1; 0.833 in [8]; 0.712 in [10]; -0.414 in experiment [15]; -0.123 in experiment [16]; 0.212 in the experiment with Torsin-1A (Homo sapiens) [17]. Moreover, the composite z-score was found to be 0.792 with Torsin-1A (Homo sapiens) [18] and 0.255 in experiment [19]. In addition, the z-score in [7] was -1.56; in experiment [9], -1.94 (inactive); in experiment [11] it was -1.24 (inactive); in experiment [12] it was -1.2 (inactive); in experiment [13], 1.55 (inactive); in experiment [14], -0.648 (inactive).
As for `O=C1C2C=CC(C(O)c3ccc(-c4ccccc4)s3)N(Nc3ccccc3F)C2C(=O)N1c1ccccc1` (stereo not given), the composite z-score amounted to 1.29 in [1]; 1.21 in [2]; 0.816 in experiment [3]; 0.997 in experiment [4]; 1.18 in experiment [5]; 1.16 in [6]. Moreover, the composite z-score in the experiment with Lefty1 was 0.133; in [8], 0.994; in experiment [10] it was 0.26; in experiment [15], 1.06; in [16] it was -0.205; with Torsin-1A (Homo sapiens) [17] it was 0.254. Also, the composite z-score with Torsin-1A (Homo sapiens) [18] is 0.404; in [19], 0.433. The z-score in experiment [7] was -1.12; in [9], -0.324 (inactive); in experiment [11] it was 0.0093 (inactive); in [12], -0.729 (inactive); in experiment [13], 0.629 (inactive); in [14], 0.383 (inactive).
On to `CCCC[C@@H]1C[C@H]1[C@@H](NC(=O)c1ccccc1)c1ccc(-c2ccccc2)cc1`, for which the composite z-score in [1] was 0.676; in experiment [2] it was 0.818; in [3], -0.0867; in [4] it was 0.46; in [5], 0.203; in experiment [6], -0.368. Moreover, the composite z-score in the experiment with Lefty1 was -0.26; in experiment [8], 0.348; in experiment [10] it was -0.0558; in experiment [15], 0.301; in [16], -0.0736; in the experiment with Torsin-1A (Homo sapiens) [17] it was -0.256. The composite z-score with Torsin-1A (Homo sapiens) [18] was -0.0118; in [19], -1.11. For the same molecule, the z-score is -0.232 in experiment [7]; 0.0434 (inactive) in [9]; -4.35 (inactive) in experiment [11]; 0.257 (inactive) in experiment [12]; 0.0075 (inactive) in [13]; 0.31 (inactive) in experiment [14].
With `C[C@]1(C(=O)NCC(F)(F)F)c2ccccc2C(=O)N(Cc2cc(F)cc(C(F)(F)F)c2)[C@H]1c1ccc(CO)cc1`, the composite z-score in [1] is -0.99; in experiment [2], 0.105; in experiment [3], -0.0984; in experiment [4] it was 0.0953; in experiment [5] it was 1.24; in experiment [6] it was 0.261. The composite z-score is -0.273 in the experiment on Lefty1; -0.0396 in [8]; 0.0343 in [10]; -0.388 in experiment [15]; -0.128 in experiment [16]; 0.135 with Torsin-1A (Homo sapiens) [17]. For the same molecule, the composite z-score worked out at 0.527 with Torsin-1A (Homo sapiens) [18] and 0.394 in experiment [19]. Moreover, the z-score is -1.8 in experiment [7]; 0.408 (inactive) in [9]; -4.86 (inactive) in [11]; -0.704 (inactive) in [12]; 0.324 (inactive) in experiment [13]; 0.486 (inactive) in experiment [14].
As to `C=C(COC)/C(=C/C[C@H](OC(C)=O)c1ccccc1OCCO)c1cnc2ccccc2c1`, the composite z-score in experiment [1] worked out at 1.91; in experiment [2] it was 0.977; in [3], 0.528; in [4], 0.325; in experiment [5], 1.29; in experiment [6], 0.394. Also, the composite z-score was 0.814 with Lefty1; 0.666 in [8]; 0.704 in [10]; 0.351 in [15]; 0.0183 in experiment [16]; 0.0548 in the experiment with Torsin-1A (Homo sapiens) [17]. The composite z-score turned out to be 0.794 with Torsin-1A (Homo sapiens) [18] and 1.65 in experiment [19]. The z-score in experiment [7] was 0.0177; in experiment [9], 0.0631 (inactive); in experiment [11], -0.0339 (inactive); in experiment [12], -0.543 (inactive); in experiment [13], 0.131 (inactive); in experiment [14], 0.128 (inactive).
